CYP2C9 inh: blocks human cytochrome P450 2C9. P11712. CYP2C9 Supersomes, luciferin-H conversion, luminescence. inhibition, % at 5 µM. 96,000 tested, 20% active. AID 777;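 active = blocking of liver enzyme CYP2C9 beyond about 50% at 5 µM, limit read from the data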
CYP2C19 act: cytochrome P450 2C19 (human) activation | recombinant CYP2C19, luciferin-H EGE luminescence; active compounds read high; 0 = fully inhibited enzyme, 1 = untreated enzyme | activation factor at 5 µM | 96,000 tested, under 10 active | AID 1025;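 active = activation factor of at least 2 at 5 µM in the primary screen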;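 note: 0 = wells with 2.5 mM tranylcypromine and 1 = vehicle-only wells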
CYP2C19 inh: inhibitors of human CYP2C19 | P33261 | CYP2C19 Supersomes, luciferin-H EGE luminescence, 30 min | inhibition, % at 5 µM | 96,000 tested, 21% active | AID 778;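 active = CYP2C19 inhibition above a set limit at 5 µM in the primary screen, cut at about 50% in these data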;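 note: plate controls were negative control wells for no effect and 2.5 mM tranylcypromine positive control for full effect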
Cav3 T inh: human Cav3.2 channel inhibition, primary screen. 100,000 tested, 4% active. B-score at 10 µM. O95180. Cav3.2-expressing cells, Fluo-4 calcium fluorescence FDSS; active compounds read low;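 active = single-dose well whose peak fluorescence ratio is a statistical outlier from its plate by either plate-standardised score or position-corrected B-score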
CYP2C9 act: CYP2C9 (human) activation; recombinant CYP2C9, luciferin-H conversion, luminescence; active compounds read high; factor 1 = untreated enzyme, 0 = blocked; 96,000 tested, 1.4% active; activation factor at 5 µM; P11712;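 active = activation factor of 2 or more for CYP2C9 at a 5 µM dose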;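 note: 0 = sulfaphenazole-blocked wells and 1 = vehicle-only wells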
Active calls of the source: *; / = not tested or not shown; ! = not confirmed by another sample. An excerpt weighted towards active compounds, which were near 27% of everything screened.

SMILES	CYP2C9 inh	CYP2C19 act	CYP2C19 inh	Cav3 T inh	CYP2C9 act
OC1(c2ccc(F)cc2)CCN(Cc2nnnn2Cc2cccs2)CC1	59.7*	0.3	75.0*	-0.456	0.4
Cc1ccc(-c2nc3cc(NS(=O)(=O)c4ccc(C)cc4)ccc3o2)cc1	99.9*	0	98.7*	-2.74	0
CCOc1ccc(-c2nc(C#N)c(NC3CC3)o2)cc1	24.6	0.3	68.9*	0.849	0.8
O=S(=O)(Nc1ncccc1O)c1ccc(Cl)cc1	17.7	0.1	86.0*	0.426	0.8
CCC(=O)c1ccc(OCC(=O)Nc2nn3cnnc3s2)cc1	84.4*	0.7	29.1	-0.231	0.2
Cc1ccc(S(=O)(=O)N2CCN(C(=O)COC(=O)c3cc(C)oc3C)CC2)cc1	5.6	1	-3.3	-0.198	0.9
NC(=O)C1CCN(C(=O)CSc2nc3ccccc3s2)CC1	22.6	0.9	8.4	0.103	0.8
Cc1cc(F)c(F)c(C(=O)N2CCN(C)CC2)c1Cl	-122.7	0.9	8.8	1.19	2.2*
CC(=O)Nc1ccc(SCC(=O)c2cc(C)n(CC(F)(F)F)c2C)cc1	57.5*	0.1	93.4*	-0.358	0.4
C=CCNC(=O)CN(c1ccc(OC)cc1OC)S(C)(=O)=O	-4.9	0.8	16.9	1.26	1
Cc1ccc(C2N(C)c3ccccc3-c3nc4ccccc4n32)o1 (stereo not given)	92.6*	0.1	86.9*	-5.37*	0.1
N#Cc1ccc(OCC(=O)NCCc2ccccn2)cc1	4.2	1.1	-6.7	1.83	1
O=C1CCCN1c1cccc(Br)c1	/	/	/	-0.17	/
O=C(CC(SCCO)c1ccc2c(c1)OCO2)c1ccco1 (stereo not given)	71.6*	0	97.9*	0.41	0.3
Cc1ccc(S(=O)(=O)NC(CC(=O)n2nc(C)cc2C)c2ccccc2)cc1 (stereo not given)	94.2*	0	99.6*	-6.3*	0.1
Cc1ccc(NC(=O)CSCCc2ccccn2)nc1	9.0	0.9	6.3	0.626	0.9
CCOC(=O)c1c(C)c(C(=O)N2CCCCCC2)c(C)n1CC	-9.6	0.3	66.9*	0.226	1.1
C/C(=N\OCC(=O)N/N=C/c1ccccc1O)c1cccs1	-40.7	0.5	48.2	-4.27*	1.4
COc1ccc(CC(C)N2CCN(Cc3ccccc3)CC2)c(OC)c1 (stereo not given)	-14.6	1.1	-6.5	0.217	1.1
CCCC(C)C(=O)Nc1nc(C)c(-c2csc(Nc3ccc(Cl)cc3)n2)s1 (stereo not given)	54.7*	0.7	33.6	-1.18	0.5
CCc1nc(SCC(=O)N2CCN(c3ccccc3)CC2)c2oc3ccccc3c2n1	14.0	0.9	11.4	-0.594	0.9
CCOC(=O)c1ccc(NC(=O)c2ccc(NS(C)(=O)=O)cc2)cc1	5.6	1	-0.6	1.7	0.9
CC(Sc1nnnn1C)C(=O)Nc1ccc(Oc2ccccc2)cc1 (stereo not given)	45.7	0.4	62.9*	-0.16	0.5
NC(=O)SCC(=O)Nc1ccc(Cl)cc1	51.4*	0.6	36.3	-4.01	0.5
Cc1cc(Cl)ccc1OCC(=O)N/N=C1\CCCc2ccccc21	29.5	0.8	17.2	0.457	0.7
SMILES	CYP2C9 inh	CYP2C19 act	CYP2C19 inh	Cav3 T inh	CYP2C9 act
Cc1ccc(CNC(=O)c2ccc(NS(=O)(=O)c3c(C)noc3C)cc2)cc1	69.8*	1	3.6	/	0.3
CCCS(=O)(=O)c1c(S(=O)(=O)CCC)c2c(N)cccn2c1C(=O)c1ccccc1	74.6*	0.6	40.0	-0.447	0.3
O=C(CCS(=O)(=O)c1cccs1)N1CCCC1	14.2	1	-4.5	-0.464	0.9
Cn1cc(C[C@H](NC(=O)OC(C)(C)C)C(=O)N[C@@H](CO)Cc2ccccc2)c2ccccc21	/	/	/	-1.09	/
COc1ccccc1OC(=O)CN1C(=O)c2ccccc2C1=O	-18.4	1	-1.8	-0.574	1.2
O=C(Cn1ncc2c(=O)oc3ccccc3c21)NCC1CCCO1 (stereo not given)	-1.6	1.1	-5.0	0.18	1
c1ccc(CSc2nnc(NC3=NCCCCC3)s2)cc1	36.6	0.3	68.3*	-3.06	0.6
N#Cc1cc2c(nc1SCC(O)CS(=O)(=O)Cc1ccc(Cl)cc1)CCCC2 (stereo not given)	81.3*	0.4	59.2*	-1.49	0.2
COc1cc(NS(=O)(=O)c2ccc(F)cc2)c(OC)cc1NC(C)=O	66.9*	0	99.0*	0.412	0.3
CC1=CC(C)(C)N(C(=O)C(C)N2C(=O)c3ccccc3C2=O)c2c(C)cc(C)cc21 (stereo not given)	16.2	0.7	33.4	/	0.8
CCC(C)NCCOCCOc1ccccc1-c1ccccc1 (stereo not given)	-8.7	0.6	35.1	0.00451	1.1
c1ccc(-c2cc(-c3nc(-c4cccnc4)no3)c3ccccc3n2)cc1	9.8	0.9	9.0	/	0.9
O=C(c1ccccc1Cl)N1CCC(c2nc3c(nnn3Cc3ccco3)c(=O)[nH]2)CC1	/	/	/	0.857	/
O=C(CN1C(=O)CCSc2ccccc21)Nc1ccc2c(c1)OCCO2	17.9	0.9	5.3	0.742	0.8
CCOC(=O)CSc1nnc(Cn2nnc(-c3ccccc3)n2)n1C	2.8	0.9	10.1	0.513	1
N#Cc1ccc(CSc2nnc(-c3cccs3)n2-c2ccccc2)cc1	92.0*	0.1	92.6*	-5.82*	0.1
Cc1cc(Oc2ccc(C#N)cc2)nc(NCc2ccccc2)n1	8.8	0.9	10.9	0.174	0.9
CCOC(=O)c1sc(SCc2ccccc2)c2c1CC(C)(C)CC2=O	/	/	/	-1.17	/
O=C(NCC1CCCO1)C1CCN(S(=O)(=O)c2cccnc2)CC1 (stereo not given)	-4.9	0.9	7.8	0.154	1
N#Cc1c(N)oc(-c2ccccc2)c1-c1ccccc1	55.9*	0.3	74.7*	-0.357	0.4
O=C(COC(=O)c1cc(S(=O)(=O)N2CCOCC2)ccc1Cl)Nc1ccc2c(c1)OCO2	61.1*	0.3	68.3*	0.081	0.4
C=CCNC(=O)c1cccc(C(F)(F)F)c1	4.9	0.9	10.4	0.0293	1
COc1cc(C(=O)NCC(C)C)c([N+](=O)[O-])cc1OC	-18.4	1.2	-19.0	0.69	1.2
NC(N)=NCCC[C@H](NC(=O)OCc1ccccc1)C(=O)O	/	/	/	0.0892	/
Cn1nnnc1SCC(=O)Nc1c(Cl)cccc1Cl	15.3	0.9	9.5	-0.025	0.8
CCOC(=O)N1CCN(S(=O)(=O)c2ccc(C)c(C)c2C)CC1	-6.2	0	99.2*	/	1.1
CCC(C)(C)n1nnnc1C(c1ccc(C)cc1)N1CCN(Cc2cccnc2)CC1 (stereo not given)	11.5	0.8	17.4	1.44	0.9
CCc1cc2c(NCCN3CCCCC3)ncnc2s1	2.1	0.7	27.0	-0.0108	1
